# PubChem BioAssay
# Test: small-molecule binders of probe aInhba, primary screen, biochemical, small-molecule microarray, 635/667 nm fluorescence (AID 1148);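 also: score merges 667nm spot fluorescence with signal-to-noise for antibody binding to printed compounds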
# Conditions: higher = more signal
row,SMILES,composite z-score
1,O=C(OCc1ccccc1)C1=CCC2c3[nH]c4ccccc4c3C(=O)C1N2S(=O)(=O)c1ccccc1[N+](=O)[O-] (stereo unspecified),0.11
2,CC(C)=CCN[C@H](CO)c1ccccc1,0.102
3,O=C(c1ccccc1)N1Cc2ccccc2C[C@@]2(COC(c3ccc(OCCCO)cc3)=N2)C1=O,0.167
4,COC(=O)[C@H](Cc1ccccc1)N1CC2=C[C@@H](C3CC3)n3c(=O)n(C)c(=O)n3[C@H]2[C@@H]1[C@@H](O)Cc1ccccc1,-0.0589
5,COc1ccc(C#Cc2ccc3c(c2)[C@]2(C(=O)N3)[C@H](C(=O)NC[C@H](O)c3ccccc3)[C@H]3C(=O)O[C@H](c4ccccc4)[C@H](c4ccccc4)N3[C@@H]2c2ccc(O)cc2)cc1,-0.128
6,CC(C)C(=C=CC[C@@H](O)c1ccc(OCCO)cc1)C[C@@H](O)COCc1ccccc1,-0.0762
7,CCCCCN1CC=CC23O[C@@H]4C=CCCOC(=O)C4[C@H]2C(=O)N(CCCCCO)[C@@H]3C1=O (stereo partly specified),-0.157
8,CN1C=C(C(=O)OCCS(C)(=O)=O)C(C(=O)OCCS(C)(=O)=O)=CC(c2ccc(CO)cc2)=CC1C1CC1 (stereo unspecified),0.149
9,COc1cc(C(O)C2C=CC3C(=O)NC(=O)C3N2Nc2ccccn2)cc(OC)c1OC (stereo unspecified),0.0448
10,CN(C)CCCC[C@@H]1NC(=O)[C@H]2C[C@@H](C(=O)NCCCCCCN)[C@@H](c3ccc(O)cc3)N2C1=O,0.308
11,Cc1ccc(S[C@]2(C(=O)NCCCN(C)C)CC(=O)N(Cc3cc(C(F)(F)F)cc(C(F)(F)F)c3)[C@@H]2c2ccc(CO)cc2)cc1,0.0363
12,CC1(C)[C@@H]2CC(C(O)C3C=CC4C(=O)N(c5ccccc5)C(=O)C4N3Nc3ccc([N+](=O)[O-])cc3)=C[C@H]1C2 (stereo partly specified),0.0179
13,O=C1c2ccccc2[C@](Cc2ccccc2I)(C(=O)NCC(F)(F)F)[C@H](c2ccc(CO)cc2)N1Cc1ccccc1Cl,0.216
14,C=C(COC)C(=O)CC[C@@H](OC(C)=O)c1ccc(CO)o1,0.138
15,COc1ccccc1CN1C(=O)c2ccccc2[C@@H](C(=O)NC2CC2)[C@@H]1c1ccc(CO)cc1,0.297
16,COc1ccc(CCNC(=O)[C@@]2(Sc3ccc(C)cc3)CC(=O)N(C(C)C)[C@@H]2c2ccc(CO)cc2I)cc1,-0.0986
17,CCC[C@@H]1C[C@@]1(CCC)[C@@H](NS(=O)(=O)c1cccc2cccnc12)c1ccc(Cl)cc1,0.0966
18,CCCC[C@@H]1C[C@H]1[C@@H](NC(=O)c1ccccc1)c1ccc(C(=O)OC)cc1,-0.018
19,[N-]=[N+]=Nc1ccccc1[C@@H]1OC(c2ccc(OCCCO)cc2)=N[C@]1(CCS(=O)(=O)c1ccccc1)C(N)=O,0.207
20,COc1cc2c(cc1O)C(C1CC1)N(Cc1sc3ccccc3c1Cl)CC2 (stereo unspecified),-0.024
21,CO[C@H]1O[C@H](CO)[C@@H](OC(=O)Nc2ccccc2)[C@H](OC(=O)Nc2ccccc2)[C@@H]1OC(=O)Nc1ccccc1,0.347
22,COc1cccc(-c2cccc(=O)o2)c1,0.177
23,C=CCN1C(=O)[C@@]2(CC=C)N=C(c3ccc(OCCCO)cc3)O[C@H]2c2ccccc21,0.33
24,COCCOC(=O)N1C(=O)[C@@]2(c3cc(C#CCC(C(=O)OC)C(=O)OC)ccc31)[C@H](C(=O)Nc1nc3ccccc3s1)[C@H]1C(=O)O[C@H](c3ccccc3)[C@H](c3ccccc3)N1[C@@H]2c1ccccc1OCCO,0.0711
25,O=C1N[C@@H](Cc2ccccc2)C(=O)N2[C@@H]1C[C@@H](C(=O)O)[C@H]2c1cccc(OCCO)c1,-0.128
26,C=CCOC(=O)[C@H]1[C@@H]2C(=O)O[C@@H](c3ccccc3)[C@@H](c3ccccc3)N2[C@@H](c2ccc(OCCOC(=O)[C@H]3C[C@H]4C(=O)N[C@@H](CCCCNC(C)=O)C(=O)N4[C@H]3c3ccc(O)cc3)cc2)[C@]12C(=O)Nc1ccc(I)cc12,0.098
